# From the supplement of paper PMC4466140
# Columns and labels:
# Assay in all cases: SPOT peptide array binding signal intensity (averaged, normalized) (arbitrary units (background-subtracted, floor 0; scale differs between SH3 domains)); higher = stronger binding of the SH3 domain to the peptide
# AgAbp1 = biological target: AgAbp1
# Method in brief: (§1)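 E. coli BL21(DE3) was used to express GST-fused SH3 domains from four yeast species, which were then purified on glutathione Sepharose. These were incubated at 10 μg/ml in TBS-based blocking buffer overnight at 4°C on cellulose membranes carrying synthetic 15-mer peptides, in which cysteines were replaced by serines. Binding signal is the replicate average of normalized, background-subtracted spot intensity, in arbitrary units that differ between domains.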
# AgBbc1 = biological target: AgBbc1
# Method in brief: as §1
# AgBem1-D1 = biological target: AgBem1-D1
# Method in brief: as §1
# AgBzz1-D1 = biological target: AgBzz1-D1
# Method in brief: as §1
# AgBzz1-D2 = biological target: AgBzz1-D2
# Method in brief: as §1
# AgCyk3 = biological target: AgCyk3
# Method in brief: as §1
# AgFus1 = biological target: AgFus1
# Method in brief: as §1
# AgHof1 = biological target: AgHof1
# Method in brief: as §1
# AgHse1 = biological target: AgHse1
# Method in brief: as §1
# AgLsb1 = biological target: AgLsb1
# Method in brief: as §1
# AgLsb4 = biological target: AgLsb4
# Method in brief: as §1
# AgMyo5 = biological target: AgMyo5
# Method in brief: as §1
# AgNbp2 = biological target: AgNbp2
# Method in brief: as §1
# AgRvs167 = biological target: AgRvs167
# Method in brief: as §1
# AgSho1 = biological target: AgSho1
# Method in brief: as §1
# AgSla1-D1-D2 = biological target: AgSla1-D1-D2
# Method in brief: as §1
# AgSla1-D3 = biological target: AgSla1-D3
# Method in brief: as §1
# CaAbp1-D1 = biological target: CaAbp1-D1
# Method in brief: as §1
# CaAbp1-D2 = biological target: CaAbp1-D2
# Method in brief: as §1
# CaBbc1 = biological target: CaBbc1
# Method in brief: as §1
# CaBem1-D1 = biological target: CaBem1-D1
# Method in brief: as §1
# CaBzz1-D1 = biological target: CaBzz1-D1
# Method in brief: as §1
# CaBzz1-D2 = biological target: CaBzz1-D2
# Method in brief: as §1
# CaCyk3 = biological target: CaCyk3
# Method in brief: as §1
# CaFus1 = biological target: CaFus1
# Method in brief: as §1
# CaHof1 = biological target: CaHof1
# Method in brief: as §1
# CaHse1 = biological target: CaHse1
# Method in brief: as §1
# CaLsb1 = biological target: CaLsb1
# Method in brief: as §1
# CaLsb4 = biological target: CaLsb4
# Method in brief: as §1
# CaMyo5 = biological target: CaMyo5
# Method in brief: as §1
# CaNbp2 = biological target: CaNbp2
# Method in brief: as §1
# CaRvs167 = biological target: CaRvs167
# Method in brief: as §1
# CaRvs167-3 = biological target: CaRvs167-3
# Method in brief: as §1
# CaSho1 = biological target: CaSho1
# Method in brief: as §1
# CaSla1-D1-D2 = biological target: CaSla1-D1-D2
# Method in brief: as §1
# CaSla1-D3 = biological target: CaSla1-D3
# Method in brief: as §1
# ScAbp1 = biological target: ScAbp1
# Method in brief: as §1
# ScBbc1 = biological target: ScBbc1
# Method in brief: as §1
# ScBem1-D1 = biological target: ScBem1-D1
# Method in brief: as §1
# ScBzz1-D1 = biological target: ScBzz1-D1
# Method in brief: as §1
# ScBzz1-D2 = biological target: ScBzz1-D2
# Method in brief: as §1
# ScCyk3 = biological target: ScCyk3
# Method in brief: as §1
# ScFus1 = biological target: ScFus1
# Method in brief: as §1
# ScHof1 = biological target: ScHof1
# Method in brief: as §1
# ScHse1 = biological target: ScHse1
# Method in brief: as §1
# ScLsb1 = biological target: ScLsb1
# Method in brief: as §1
# ScLsb2 = biological target: ScLsb2
# Method in brief: as §1
# ScLsb3 = biological target: ScLsb3
# Method in brief: as §1
# ScLsb4 = biological target: ScLsb4
# Method in brief: as §1
# ScMyo3 = biological target: ScMyo3
# Method in brief: as §1
# ScMyo5 = biological target: ScMyo5
# Method in brief: as §1
# ScNbp2 = biological target: ScNbp2
# Method in brief: as §1
# ScPex13 = biological target: ScPex13
# Method in brief: as §1
# ScRvs167 = biological target: ScRvs167
# Method in brief: as §1
# ScSho1 = biological target: ScSho1
# Method in brief: as §1
# ScSla1-D1-D2 = biological target: ScSla1-D1-D2
# Method in brief: as §1
# ScSla1-D3 = biological target: ScSla1-D3
# Method in brief: as §1
# SpAbp1-D1 = biological target: SpAbp1-D1
# Method in brief: as §1
# SpBbc1 = biological target: SpBbc1
# Method in brief: as §1
# SpBzz1-D1 = biological target: SpBzz1-D1
# Method in brief: as §1
# SpBzz1-D2 = biological target: SpBzz1-D2
# Method in brief: as §1
# SpCyk3 = biological target: SpCyk3
# Method in brief: as §1
# SpHof1 = biological target: SpHof1
# Method in brief: as §1
# SpHof1-2 = biological target: SpHof1-2
# Method in brief: as §1
# SpHof1-3 = biological target: SpHof1-3
# Method in brief: as §1
# SpHse1 = biological target: SpHse1
# Method in brief: as §1
# SpLsb1 = biological target: SpLsb1
# Method in brief: as §1
# SpLsb4 = biological target: SpLsb4
# Method in brief: as §1
# SpMyo1 = biological target: SpMyo1
# Method in brief: as §1
# SpNbp2 = biological target: SpNbp2
# Method in brief: as §1
# SpPex13 = biological target: SpPex13
# Method in brief: as §1
# SpRvs167 = biological target: SpRvs167
# Method in brief: as §1
# SpSla1-D1-D2 = biological target: SpSla1-D1-D2
# Method in brief: as §1
# SpSla1-D3 = biological target: SpSla1-D3
# Method in brief: as §1
binder,measurement,setting,value
GSKSGPPPRPKKPST,SPOT peptide array binding signal intensity,AgAbp1,94
same,SPOT peptide array binding signal intensity,AgBbc1,780
same,SPOT peptide array binding signal intensity,AgBem1-D1,66.5
same,SPOT peptide array binding signal intensity,AgBzz1-D1,524
same,SPOT peptide array binding signal intensity,AgBzz1-D2,102
same,SPOT peptide array binding signal intensity,AgCyk3,≤ 0
same,SPOT peptide array binding signal intensity,AgFus1,23
same,SPOT peptide array binding signal intensity,AgHof1,39.2
same,SPOT peptide array binding signal intensity,AgHse1,≤ 0
same,SPOT peptide array binding signal intensity,AgLsb1,≤ 0
same,SPOT peptide array binding signal intensity,AgLsb4,≤ 0
same,SPOT peptide array binding signal intensity,AgMyo5,0.25
same,SPOT peptide array binding signal intensity,AgNbp2,37
same,SPOT peptide array binding signal intensity,AgRvs167,≤ 0
same,SPOT peptide array binding signal intensity,AgSho1,20
same,SPOT peptide array binding signal intensity,AgSla1-D1-D2,9
same,SPOT peptide array binding signal intensity,AgSla1-D3,7.5
same,SPOT peptide array binding signal intensity,CaAbp1-D1,328
same,SPOT peptide array binding signal intensity,CaAbp1-D2,189
same,SPOT peptide array binding signal intensity,CaBbc1,825
same,SPOT peptide array binding signal intensity,CaBem1-D1,13
same,SPOT peptide array binding signal intensity,CaBzz1-D1,1530
same,SPOT peptide array binding signal intensity,CaBzz1-D2,388
same,SPOT peptide array binding signal intensity,CaCyk3,36.5
same,SPOT peptide array binding signal intensity,CaFus1,42
same,SPOT peptide array binding signal intensity,CaHof1,1.5
same,SPOT peptide array binding signal intensity,CaHse1,0.5
same,SPOT peptide array binding signal intensity,CaLsb1,0.5
same,SPOT peptide array binding signal intensity,CaLsb4,≤ 0
same,SPOT peptide array binding signal intensity,CaMyo5,0.5
same,SPOT peptide array binding signal intensity,CaNbp2,27
same,SPOT peptide array binding signal intensity,CaRvs167,≤ 0
same,SPOT peptide array binding signal intensity,CaRvs167-3,3.5
same,SPOT peptide array binding signal intensity,CaSho1,29.5
same,SPOT peptide array binding signal intensity,CaSla1-D1-D2,130
same,SPOT peptide array binding signal intensity,CaSla1-D3,230
same,SPOT peptide array binding signal intensity,ScAbp1,234
same,SPOT peptide array binding signal intensity,ScBbc1,97.8
same,SPOT peptide array binding signal intensity,ScBem1-D1,15
same,SPOT peptide array binding signal intensity,ScBzz1-D1,48.5
same,SPOT peptide array binding signal intensity,ScBzz1-D2,72
same,SPOT peptide array binding signal intensity,ScCyk3,1
same,SPOT peptide array binding signal intensity,ScFus1,6.5
same,SPOT peptide array binding signal intensity,ScHof1,1.75
same,SPOT peptide array binding signal intensity,ScHse1,13
same,SPOT peptide array binding signal intensity,ScLsb1,2.5
same,SPOT peptide array binding signal intensity,ScLsb2,0.5
same,SPOT peptide array binding signal intensity,ScLsb3,1400
same,SPOT peptide array binding signal intensity,ScLsb4,5
same,SPOT peptide array binding signal intensity,ScMyo3,5.25
same,SPOT peptide array binding signal intensity,ScMyo5,≤ 0
same,SPOT peptide array binding signal intensity,ScNbp2,51
same,SPOT peptide array binding signal intensity,ScPex13,133
same,SPOT peptide array binding signal intensity,ScRvs167,3.33
same,SPOT peptide array binding signal intensity,ScSho1,41
same,SPOT peptide array binding signal intensity,ScSla1-D1-D2,57.5
same,SPOT peptide array binding signal intensity,ScSla1-D3,28
same,SPOT peptide array binding signal intensity,SpAbp1-D1,85
same,SPOT peptide array binding signal intensity,SpBbc1,5.5
same,SPOT peptide array binding signal intensity,SpBzz1-D1,320
same,SPOT peptide array binding signal intensity,SpBzz1-D2,2
same,SPOT peptide array binding signal intensity,SpCyk3,≤ 0
same,SPOT peptide array binding signal intensity,SpHof1,1.5
same,SPOT peptide array binding signal intensity,SpHof1-2,10.5
same,SPOT peptide array binding signal intensity,SpHof1-3,25
same,SPOT peptide array binding signal intensity,SpHse1,16.2
same,SPOT peptide array binding signal intensity,SpLsb1,12.5
same,SPOT peptide array binding signal intensity,SpLsb4,332
same,SPOT peptide array binding signal intensity,SpMyo1,8
same,SPOT peptide array binding signal intensity,SpNbp2,5
same,SPOT peptide array binding signal intensity,SpPex13,7
same,SPOT peptide array binding signal intensity,SpRvs167,≤ 0
same,SPOT peptide array binding signal intensity,SpSla1-D1-D2,5
same,SPOT peptide array binding signal intensity,SpSla1-D3,1
